Compound activity: PubChem, National Center for Advancing Translational Sciences (NCATS)
Sm TGR block – blocks Schistosoma mansoni thioredoxin glutathione reductase; Q962Y6; purified TGR, DTNB reduction, TNB absorbance 405 nm; Potency, µM (series often up to 114 µM), inactives show top-dose activity change, negative = inhibition, actives largely listed as inhibitors; 3% of 360,000 active; AID 485364; also: potency is read from the fitted curve at half-maximal effect; % is scaled to controls: 0 for no effect and ±100 for the full control effect; nearly all actives have a fitted effect of over 60% in size
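Kinetic colorimetric format: TGR-catalysed, NADPH-driven DTNB reduction monitored via TNB absorbance. Enzyme dispensed at 20 nM; compound exposure 15 min at room temperature before reaction start.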
HCMV inh – human cytomegalovirus inhibition. HFF cells, HCMV-luciferase reporter, 72 h; active compounds read low. activity change, negative = inhibition, % at 57.5 µM. 4.5% of 410,000 active; in the data active = activity change below about -60%; inconclusive = no clear call, values can overlap the other calls; inactive = above about -39%; also: % is scaled to controls: 0 for no effect and ±100 for the full control effect
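Human foreskin fibroblasts infected with luciferase-reporter HCMV at MOI 1 PFU/cell, compounds at two doses. Luciferase measured 72 h post infection; normalized to buffer-only basal and Salinomycin (10uM) controls.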
SARS PLP yeast – SARS-CoV PLP inhibition in yeast; AID 485353; 0.19% of 330,000 active; Potency, µM (doses to about 32.9 µM), inactives show top-dose activity, positive = growth rescue, most hits filed as activators; S. cerevisiae expressing SARS-CoV PLpro, growth rescue; calls by dose curve; also: potency is read from the fitted curve at half-maximal effect; 0% is about no effect; nearly all actives have a fitted effect of over 55% in size
HCV inh – inhibitors of hepatitis C virus infection; Huh7.5.1 HCVcc-Cre infection, luciferase reporter, 44 h; Potency, µM (doses to about 41.8 µM), inactives show at the highest dose activity change, negative = inhibition, most hits filed as inhibitors; 3.4% of 340,000 active; AID 651820; also: potency is read from the fitted curve at half-maximal effect; % is scaled to controls: 0 for no effect and ±100 for the full control effect
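Antiviral activity was scored by luciferase reporter output from cells infected with HCVcc-Cre (~0.5 moi) in presence of compound, 44 h infection period, cells seeded 1,000/well 4 h prior.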
Pf growth 48h – inhibits P. falciparum growth in the first generation, 48 h; 5.9% of 310,000 active; AID 504832; Potency, µM (series often up to 28.7 µM), without a hit: at the highest dose activity change, negative = inhibition, actives largely listed as inhibitors; P. falciparum luciferase growth in erythrocytes, 48 h; also: potency is read from the fitted curve at half-maximal effect; % is scaled to controls: 0 for no effect and ±100 for the full control effect
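Parasite viability was followed by luminescence of a genomically integrated firefly luciferase. Cultures held 0.1% parasitemia at 2% hematocrit (final), incubated under 5% CO2 at 37 C.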
Pf growth 96h – inhibits malaria parasite growth, 96 h; P. falciparum luciferase reporter growth, 96 h; Potency, µM (highest dose often 28.7 µM), inactives show top-dose activity change, negative = inhibition, hits mostly inhibitors; 6.9% of 320,000 active; also: potency is read from the fitted curve at half-maximal effect; % is scaled to controls: 0 for no effect and ±100 for the full control effect
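P. falciparum expressing integrated firefly luciferase grown in erythrocytes (2% hematocrit, 0.05% parasitemia final) with compounds for 96 hours at 37 C, 5% CO2. Growth inhibition read as loss of luminescence after adding luciferase detection reagent.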
* hit, by the source's call; [ ] = remark or other dose. Only some compounds are listed: those with a hit (about 15% of all), similar ones and a draw of the others. Unless noted, calls follow the shape of the dose curve; as a rule, active = well fitted curve in the direction sought with a large enough effect; inconclusive = small, poorly fitted or top-dose-only effect, or another doubt; inactive = no such curve, though single readings can be large; an effect the other way counts as inactive or inconclusive.

CCCCCc1ccc2cc(C#N)ccc2n1 was read as HCMV inh 1.9.
`CCOc1ccc(CCNC(=O)COC(=O)c2cc(OC)c(OC)cc2[N+](=O)[O-])cc1OCC` gave Sm TGR block -0.4%, HCMV inh -5.3, SARS PLP yeast 2.6%, HCV inh inconclusive, Pf growth 48h 14.7µM* and Pf growth 96h inconclusive.
CCCS(=O)(=O)NC(=O)C1(C)CCN(C(=O)C2(c3ccc(Cl)cc3)CCCC2)C1 (stereo not drawn) was read as HCMV inh 1.1.
For Cc1nn(C)cc1/C=N/NC(=O)c1ccc2c(c1)OCO2 the results were Sm TGR block 0.9%, HCMV inh 15.9, SARS PLP yeast -0.3%, HCV inh -4.8%, Pf growth 48h 31.8% and Pf growth 96h 49.1%.
COc1cc(NC(=O)[C@@H](NC(=O)N2CCn3c2nc2ccccc23)C(C)C)cc(OC)c1 was read as Sm TGR block -18.0%, HCMV inh -25.4, SARS PLP yeast -8.0%, HCV inh inconclusive, Pf growth 48h inconclusive and Pf growth 96h inconclusive.
For CCC1CCCCN1C(=O)c1ccc(OC2CCN(C(=O)CCOC)CC2)cc1 (stereo not drawn) the results were Sm TGR block inconclusive, HCMV inh 0.0, SARS PLP yeast 0.3%, HCV inh 21.2%, Pf growth 48h -25.0% and Pf growth 96h -20.3%.
Screening COCCNC(=O)C1(C)CCCN(Cc2cc3ccccc3o2)C1 (stereo not drawn) returned HCMV inh 11.9.
`COc1ccc(NC(=O)CN2C(=O)NC3(CCCC3)C2=O)cc1S(=O)(=O)N1CCCCC1` gave Sm TGR block 3.6%, HCMV inh -6.1, SARS PLP yeast 5.2%[6.58 µM], HCV inh 1.3%, Pf growth 48h 12.1% and Pf growth 96h inconclusive.
Screening C=C(C)C1CC=C(C)/C(=N\NC(=S)Nc2ccc(C)cc2)C1 (stereo not drawn) returned Sm TGR block 1.0%, HCMV inh -28.0, SARS PLP yeast inconclusive, HCV inh inconclusive, Pf growth 48h 14.7µM* and Pf growth 96h 10.4µM*.
For COc1ccccc1N1CCN(C(=O)/C=C/c2c(Cl)nc3ccccn23)CC1 the results were Sm TGR block -6.3%, HCMV inh inconclusive, SARS PLP yeast -4.4%, HCV inh 11.2µM*, Pf growth 48h inconclusive and Pf growth 96h 39.2%.
For Cc1ccc(S(=O)(=O)Nc2ccc(NC(=O)/C=C/C(=O)O)cc2)cc1 the results were Sm TGR block 50.1µM*, HCMV inh 1.2, SARS PLP yeast 0.0%, HCV inh 8.1%, Pf growth 48h 4.7% and Pf growth 96h 0.0%.
CCN(CC(=O)NCc1ccc(Cl)cc1)C(=O)/C=C/c1ccccc1 was read as Sm TGR block -3.0%, HCMV inh -17.6, SARS PLP yeast 2.4%, HCV inh -20.7%, Pf growth 48h -8.3% and Pf growth 96h 10.1%.
CC(C)c1cc(C(=O)NCc2ccco2)no1 was read as Sm TGR block 50.1µM*, HCMV inh 51.4, SARS PLP yeast -12.9%, HCV inh 15.5%, Pf growth 48h 96.3% and Pf growth 96h 25.0%.
`COCCc1nnc(NC(=O)C23CC4CC(CC(C4)C2)C3)s1` gave Sm TGR block -6.7%, HCMV inh 126.8, SARS PLP yeast -4.3%, HCV inh 31.3%, Pf growth 48h 11.7% and Pf growth 96h inconclusive.
For O=C(NCc1ccccc1)C1=C[C@H](c2csc3ccccc23)C[C@H](OCc2ccc(CO)cc2)O1 the results were Sm TGR block -9.6%, HCMV inh -61.0*, SARS PLP yeast 1.7%, HCV inh inconclusive, Pf growth 48h 9.28µM* and Pf growth 96h 13.1µM*.
Screening CCCCCNC(=O)c1ccc2c(=O)n(CCCN3CCCC3=O)c(=S)[nH]c2c1 returned Sm TGR block -0.2%, HCMV inh -27.8, SARS PLP yeast 1.3%, HCV inh inconclusive, Pf growth 48h 5.86µM* and Pf growth 96h 10.4µM*.
